Measured values reported in the supplement of paper PMC13380429.
Values without a mark were called inactive.

Test system: Vero E6 infected with SARS-CoV-2
Experiment: inhibition of SARS-CoV-2 cytopathic effect; higher = more antiviral protection, active = above 15
Conditions: 48 h

| SMILES | inhibition of SARS-CoV-2 cytopathic effect (1 nM) [%] | inhibition of SARS-CoV-2 cytopathic effect (8.33 nM) [%] | inhibition of SARS-CoV-2 cytopathic effect (100 nM) [%] | inhibition of SARS-CoV-2 cytopathic effect (833.33 nM) | inhibition of SARS-CoV-2 cytopathic effect (10000 nM) [%] |
| --- | --- | --- | --- | --- | --- |
| C1N2CN3CN1CN(C2)C3 [methenamine] | -3.74 | 0.58 | -1.64 | -0.2% | -1.08 |
| CCCN1CCCC[C@H]1C(=O)Nc1c(C)cccc1C [ropivacaine] | 1.32 | 1.42 | 2.5 | 3.09% | -1.63 |
| C#C[C@]1(O)CC[C@H]2[C@@H]3CCc4cc(O)ccc4[C@H]3CC[C@@]21C | 0.97 | 0.51 | 6.67 | 3.6% | 7.74 |
| CCc1ccc(/C=C/C(=O)Nc2ccc(C(C)=O)cc2)o1 [heclin] | -2.06 | -1.28 | -7.85 | -6.86% | -5.66 |
| CCC1=C[C@@H]2CN(C1)Cc1c([nH]c3ccccc13)[C@@](C(=O)OC)(c1cc3c(cc1OC)N(C)[C@H]1[C@@](O)(C(=O)OC)[C@H](OC(C)=O)[C@]4(CC)C=CCN5CC[C@]31[C@@H]54)C2 [vinorelbine] | -1.63 | -1.57 | -1.35 | -2.48% | -3.81 |
| NC(=O)C1=CN([C@@H]2O[C@H](COP(=O)(O)OP(=O)(O)OC[C@H]3O[C@@H](n4cnc5c(N)ncnc54)[C@H](OP(=O)(O)O)[C@@H]3O)[C@@H](O)[C@H]2O)C=CC1 | 0.75 | 3.17 | 2.16 | 0.8% | -1.27 |
| CC(=O)Nc1ccc(C(=O)Nc2ccccc2N)cc1 [tacedinaline] | 1.04 | 1.48 | -0.39 | -3.01% | -1.74 |
| O=[N+]([O-])O[C@@H]1CO[C@H]2[C@@H]1OC[C@@H]2O [isosorbide-mononitrate] | -2.43 | -1.06 | -1.7 | 2.64% | 1.45 |
| COc1ccccc1N1CCN(CCCNc2cc(=O)n(C)c(=O)n2C)CC1 [urapidil] | 0.14 | -1.36 | -0.45 | 2.04% | -0.1 |
| CCN(CC)C(=S)SSC(=S)N(CC)CC [disulfiram] | 1.63 | 1.79 | 1.68 | 26.5% (active) | 13.2 |
| O.O.O.O.O=C([O-])CC(O)(CC(=O)[O-])C(=O)[O-].[Li+].[Li+].[Li+] [lithium-citrate] | 0.34 | -0.51 | -1.43 | 1.38% | 1.33 |
| C[C@@]1(CO)[C@H](O)CC[C@@]2(C)[C@H]1CC[C@H]1C[C@@H]3C[C@@]12CC[C@]3(O)CO [aphidicolin] | -5.87 | -3.68 | -2.81 | -0.76% | -2.66 |
| COC(=O)c1ccccc1O [methyl-salicylate] | 0.7 | 2.86 | 2.42 | -0.42% | -3.74 |
| C[C@H]1C[C@@H]2[C@H]([C@@H](O)C[C@@]3(C)[C@H]2CC[C@]3(O)C(=O)COC(=O)CCC(=O)O)[C@@]2(C)C=CC(=O)C=C12 [methylprednisolone-sodium-succinate] | -0.2 | 2.8 | 0.5 | -0.11% | -2.89 |
| COc1cc2nc(N3CCCN(C)CC3)nc(NC3CCN(Cc4ccccc4)CC3)c2cc1OC | 0.59 | 0.41 | -2.3 | 1.53% | 11.7 |
| O=c1[nH]cnc2c1cnn2[C@@H]1O[C@H](CO)[C@@H](O)[C@H]1O [allopurinol-riboside] | 0.99 | 0.92 | 2.88 | 0.52% | 1.75 |
| CC(=O)NS(=O)(=O)c1ccc(N)cc1 [sulfacetamide] | 0.35 | 2.07 | 1.95 | 2.14% | 0.21 |
